Results filed as inconclusive are left out. A call without a number means that no potency is given here. The source made the active and inactive calls. Unless noted, the call rests on the fitted dose curve.
Tested on: estrogen-related receptor alpha (ERRalpha) with PGC-1alpha coactivator, human
Assay: qHTS assay to identify small molecule antagonists of the estrogen related receptor signaling pathway with the pleiotropic PPARgamma coactivator (PGC) (AID 1224821); further: nearly all actives have a fitted effect of over 50% in size
Conditions: ERR/PGC reporter cell line, luciferase, antagonist mode; series mostly up to 46.1 µM
Outline: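 PGC/ERR reporter cell line, plated 6 h before compound addition, then exposed 18 h at 37 °C. Luciferase activity read by luminescence 30 min after One-Glo addition; decrease indicates antagonism.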
Potency means the concentration at half of the fitted maximal effect.

| Compound | Potency |
| --- | --- |
| N[C@@H](CCCC(=O)O)C(=O)O | inactive |
| O=C(O)Cc1c[nH]c2ccc(O)cc12 | inactive |
| CC1CNCCN1S(=O)(=O)c1cccc2cnccc12 (stereo unspecified) | inactive |
| NC[C@@H]1O[C@H](c2ccccc2)Cc2c1ccc(O)c2O | inactive |
| CC(C)NC[C@@H](O)c1ccc(O)c(O)c1 | inactive |
| CN1C2CCC1CC(OC(=O)C(O)c1ccccc1)C2 (stereo unspecified) | inactive |
| CS(=O)(=O)c1cccc(CNc2nc(Nc3ccc4c(c3)CCC(=O)N4)ncc2C(F)(F)F)c1 | inactive |
| CCCCCC(O)CCCC(=O)O (stereo unspecified) | inactive |
| NC1C=CC=C(C(=O)O)C1 (stereo unspecified) | inactive |
| O=C1NC(=O)/C(=C/c2ccc(-c3ccc(F)cc3O)o2)S1 | inactive |
| NCCCCNCCCN | inactive |
| CN(C)CCCc1cc(C(=O)Nc2ccc(-c3ccncc3)cc2)ccc1O | inactive |
| Cc1ccc2c(c1)C(N1CCN(C)CC1)=Nc1cccnc1N2 | inactive |
| NS(=O)(=O)c1ccc(-n2nc(C(F)(F)F)cc2-c2ccc(Cl)cc2)cc1 | inactive |
| CC(C)C[C@H](NC(=O)[C@H](O)[C@H](N)Cc1ccccc1)C(=O)O | inactive |
| CSc1nc(N)c2ncn([C@@H]3O[C@H](COP(=O)(O)OP(=O)(O)OP(=O)(O)O)C(O)[C@H]3O)c2n1 (stereo partly specified) | inactive |
| CCNC(=O)[C@H]1O[C@@H](n2cnc3c(N)nc(NCCc4ccc(CCC(=O)O)cc4)nc32)[C@H](O)C1O (stereo partly specified) | inactive |
| OC[C@H]1O[C@@H](n2cnc3c(NC4CCCCC4)ncnc32)[C@H](O)[C@@H]1O | inactive |
| NC1(C(=O)O)CCCCC1 | inactive |

| Compound | Potency |
| --- | --- |
| O=C(O)c1cc2cc(Cc3cccnc3)ccc2o1 | inactive |
| C[C@@H](NCCc1ccc(O)cc1)[C@@H](O)c1ccc(O)cc1 | inactive |
| CC(C)Cn1c(=O)n(C)c(=O)c2[nH]cnc21 | inactive |
| Nc1ncnc2c1ncn2C1CCCO1 (stereo unspecified) | inactive |
| C=CC[C@H](N)C(=O)O | inactive |
| N=c1ccn2c(n1)O[C@H]1C(O)[C@@H](CO)O[C@H]12 (stereo partly specified) | inactive |
| COc1cc(CC(=O)O)ccc1O | inactive |
| CNCCNS(=O)(=O)c1cccc2cnccc12 | 9.08 µM (active) |
| COC(=O)[C@H]1[C@H]2C[C@H]3c4[nH]c5ccccc5c4CCN3C[C@H]2CC[C@@H]1O | inactive |
| N[C@@H](CC(=O)O)C(=O)O | inactive |
| Nc1nc2ccc(Cl)cc2n2c(-c3ccccc3)nnc12 | inactive |
| CN(C)C(N)=NCCC[C@H](N)C(=O)O | inactive |
| N[C@H](CO)C(=O)O | inactive |
| O=c1cc(-c2ccccc2)oc2c(O)c(O)ccc12 | inactive |
| CN1CC(O)C(O)C(O)C1CO (stereo unspecified) | inactive |
| CCN(CC)CCCCNc1ncc2cc(-c3c(Cl)cccc3Cl)c(NC(=O)NC(C)(C)C)nc2n1 | inactive |
| O=C(O)CCCC[C@@H]1CCSS1 | inactive |
| COc1ccccc1CNCCCCCCNCCCCCCCCNCCCCCCNCc1ccccc1OC | inactive |
| NCCCS(=O)(=O)O | inactive |

Tested on: not listed separately
Assay: qHTS assay to identify small molecule antagonists of the estrogen related receptor signaling pathway with the pleiotropic PPARgamma coactivator (PGC) cell viability counter screen (AID 1224822; active means well fitted cell-killing curve with a large enough effect in the repeat runs;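 further: viability read after 17.5 h compound exposure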)
Conditions: ERR/PGC reporter cell line viability counter screen; series mostly up to 46.1 µM
Outline: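 Seed PGC/ERR cells (2,000/well); incubate 6 h at 37 C/5% CO2; pin-transfer compounds in DMSO; incubate 17.5 h at 37 C; add CellTiter-Fluor; after 30 min read fluorescence.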

| Compound | Potency |
| --- | --- |
| N[C@@H](CCCC(=O)O)C(=O)O | inactive |
| O=C(O)Cc1c[nH]c2ccc(O)cc12 | inactive |
| CC1CNCCN1S(=O)(=O)c1cccc2cnccc12 (stereo unspecified) | inactive |
| NC[C@@H]1O[C@H](c2ccccc2)Cc2c1ccc(O)c2O | inactive |
| CC(C)NC[C@@H](O)c1ccc(O)c(O)c1 | inactive |
| CN1C2CCC1CC(OC(=O)C(O)c1ccccc1)C2 (stereo unspecified) | inactive |
| CS(=O)(=O)c1cccc(CNc2nc(Nc3ccc4c(c3)CCC(=O)N4)ncc2C(F)(F)F)c1 | inactive |
| CCCCCC(O)CCCC(=O)O (stereo unspecified) | inactive |
| NC1C=CC=C(C(=O)O)C1 (stereo unspecified) | inactive |
| O=C1NC(=O)/C(=C/c2ccc(-c3ccc(F)cc3O)o2)S1 | inactive |
| NCCCCNCCCN | inactive |
| CN(C)CCCc1cc(C(=O)Nc2ccc(-c3ccncc3)cc2)ccc1O | inactive |
| Cc1ccc2c(c1)C(N1CCN(C)CC1)=Nc1cccnc1N2 | inactive |
| NS(=O)(=O)c1ccc(-n2nc(C(F)(F)F)cc2-c2ccc(Cl)cc2)cc1 | inactive |
| CC(C)C[C@H](NC(=O)[C@H](O)[C@H](N)Cc1ccccc1)C(=O)O | inactive |
| CSc1nc(N)c2ncn([C@@H]3O[C@H](COP(=O)(O)OP(=O)(O)OP(=O)(O)O)C(O)[C@H]3O)c2n1 (stereo partly specified) | inactive |
| CCNC(=O)[C@H]1O[C@@H](n2cnc3c(N)nc(NCCc4ccc(CCC(=O)O)cc4)nc32)[C@H](O)C1O (stereo partly specified) | inactive |
| OC[C@H]1O[C@@H](n2cnc3c(NC4CCCCC4)ncnc32)[C@H](O)[C@@H]1O | inactive |
| NC1(C(=O)O)CCCCC1 | inactive |

| Compound | Potency |
| --- | --- |
| O=C(O)c1cc2cc(Cc3cccnc3)ccc2o1 | inactive |
| C[C@@H](NCCc1ccc(O)cc1)[C@@H](O)c1ccc(O)cc1 | inactive |
| CC(C)Cn1c(=O)n(C)c(=O)c2[nH]cnc21 | inactive |
| Nc1ncnc2c1ncn2C1CCCO1 (stereo unspecified) | inactive |
| C=CC[C@H](N)C(=O)O | inactive |
| N=c1ccn2c(n1)O[C@H]1C(O)[C@@H](CO)O[C@H]12 (stereo partly specified) | inactive |
| COc1cc(CC(=O)O)ccc1O | inactive |
| CNCCNS(=O)(=O)c1cccc2cnccc12 | inactive |
| COC(=O)[C@H]1[C@H]2C[C@H]3c4[nH]c5ccccc5c4CCN3C[C@H]2CC[C@@H]1O | inactive |
| N[C@@H](CC(=O)O)C(=O)O | inactive |
| Nc1nc2ccc(Cl)cc2n2c(-c3ccccc3)nnc12 | inactive |
| CN(C)C(N)=NCCC[C@H](N)C(=O)O | inactive |
| N[C@H](CO)C(=O)O | inactive |
| O=c1cc(-c2ccccc2)oc2c(O)c(O)ccc12 | inactive |
| CN1CC(O)C(O)C(O)C1CO (stereo unspecified) | inactive |
| CCN(CC)CCCCNc1ncc2cc(-c3c(Cl)cccc3Cl)c(NC(=O)NC(C)(C)C)nc2n1 | 13.3 µM (active) |
| O=C(O)CCCC[C@@H]1CCSS1 | inactive |
| COc1ccccc1CNCCCCCCNCCCCCCCCNCCCCCCNCc1ccccc1OC | inactive |
| NCCCS(=O)(=O)O | inactive |
